This is a sample that favours compounds with a hit; in the whole collection about 8.9% have one here.
MCF10A rereplic: DNA re-replication induction in MCF 10a cells; AID 624296; 350,000 compounds, 2.9% hits; MCF 10A DNA re-replication, Hoechst nuclear intensity, 48 h; Potency, µM (titrated, usually from 46.1 µM), for the others: at the top dose activity, positive = re-replication, hits mostly activators; also: potency is read from the fitted curve at half-maximal effect; % of control where 0% means no effect; nearly all actives have a fitted effect of over 50% in size
DRD3 agonist: activates the human D3 dopamine receptor; P35462; D3R DiscoveRx beta-arrestin cells, luminescence, 90 min; max activation, %; 410,000 compounds, 0.58% hits; AID 652048; in the data active = max activation above about 30%; also: 0% is about no effect
Target sequence (P35462 whole entry, looked up): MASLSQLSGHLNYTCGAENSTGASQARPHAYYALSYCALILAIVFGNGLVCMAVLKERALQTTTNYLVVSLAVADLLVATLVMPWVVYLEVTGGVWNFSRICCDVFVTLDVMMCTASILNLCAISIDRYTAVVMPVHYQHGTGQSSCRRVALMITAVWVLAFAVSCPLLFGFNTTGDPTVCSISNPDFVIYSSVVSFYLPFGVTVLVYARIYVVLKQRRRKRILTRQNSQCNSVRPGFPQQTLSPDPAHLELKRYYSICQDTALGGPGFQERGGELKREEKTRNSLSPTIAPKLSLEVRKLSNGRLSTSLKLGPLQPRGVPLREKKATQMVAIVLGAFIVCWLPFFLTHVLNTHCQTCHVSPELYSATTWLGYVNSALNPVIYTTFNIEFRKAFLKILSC
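Agonist mode: compounds and dopamine controls were applied to plated cells for 90 min at 37 degrees C after an overnight attachment at 1500 cells/well. Luminescent read-out followed 30 - 60 minutes at room temperature with DiscoveRx detection reagent.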
SW480 rereplic: DNA re-replication induction in SW480 cells | SW480 DNA re-replication, Hoechst DNA content imaging, 48 h | Potency, µM (highest dose often 46.1 µM), for the others: at the top dose re-replication activation, actives largely listed as activators | 340,000 compounds, 1.8% hits; also: potency is read from the fitted curve at half-maximal effect; % of control where 0% means no effect; nearly all actives have a fitted effect of over 55% in size
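Readout is total intensity of Hoechst-stained nuclei, excited at 405 nm and collected at 500-530 nm. Compound treatment lasted 48 hr at 37 C in 5% CO2 before staining.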
DRD3 antagonist: blocks the human D3 dopamine receptor | P35462 | D3R cells, DiscoveRx beta-arrestin luminescence, antagonist mode; hits give low values | max response, negative = inhibition, % | 360,000 compounds, 2.5% hits; in the data active = max response below about -50%; inconclusive = no clear call, values can overlap the other calls; also: % is scaled to controls: 0 for no effect and ±100 for the full control effect
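Cells expressing the human receptor were seeded at 1500 cells/well, incubated overnight at 37 degrees C in 5% CO2, then exposed to library compounds with dopamine controls for 90 minutes at 37 degrees C before luminescent detection.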
KB-V1 cytotox: kills drug-selected multidrug resistant KB-V1 cells | KB-V1 MDR cells viability, CellTiter-Glo, 72 h | AID 1347076 | Potency, µM (doses to about 46.1 µM), actives largely listed as cytotoxic | 400,000 compounds, 3.4% hits; also: potency is read from the fitted curve at half-maximal effect; % is scaled to controls: 0 for no effect and ±100 for the full control effect; nearly all actives have a fitted effect of over 60% in size
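Readout: CellTiter-Glo luminescence, 10 min after addition. Cells: KB-V1 MDR subline, 72 h at 37 degrees C with compound. Analysis: corrected, normalized data fitted to concentration-effect curves.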
KB-3-1 cytotox: kills parental KB-3-1 adenocarcinoma cells; KB-3-1 viability, CellTiter-Glo ATP luminescence, 72 h; Potency, µM (top dose mostly 46.1 µM), actives largely listed as cytotoxic; 400,000 compounds, 1.4% hits; also: potency is read from the fitted curve at half-maximal effect; % is scaled to controls: 0 for no effect and ±100 for the full control effect; nearly all actives have a fitted effect of over 60% in size
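Using CellTiter-Glo luminescence, growth of non-resistant KB-3-1 adenocarcinoma cells is assessed 72 h after pin-tool compound addition at 37 °C. Normalized responses across the concentration series yield fitted curves.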
* marks the source's active call; other numbers are inactive results; i = inactive; ? = inconclusive; · = not tested or not shown. Unless noted, calls follow the shape of the dose curve; as a rule, active = well fitted curve in the direction sought with a large enough effect; inconclusive = small, poorly fitted or top-dose-only effect, or another doubt; inactive = no such curve, though single readings can be large; an effect the other way counts as inactive or inconclusive.

SMILES	MCF10A rereplic	DRD3 agonist	SW480 rereplic	DRD3 antagonist	KB-V1 cytotox	KB-3-1 cytotox
COc1ccc2c(c1)c1ncn(CCN3CCCC3)c(=O)c1n2C	18%	0	-4%	-10	8.2µM*	i
COc1ccc(/C=C2/C(=O)OCc3cc(OC)c(OC)cc32)cc1	?	2	4.1µM*	6	3.7µM*	?
O=C(C[n+]1ccc2ccccc2c1)c1ccc2ccc3ccccc3c2c1	·	-15	·	-78*	i	i
COc1ccc(-n2c(=O)c3ccccc3n(CC(=O)NCCc3ccc(OC)c(OC)c3)c2=O)cc1	·	2	·	·	?	i
Clc1ccc(-c2csc3ncnc(Sc4nnnn4-c4ccccc4)c23)cc1	·	·	·	·	i	?
COc1cc(/C=C/C(=O)c2ccc(NS(=O)(=O)c3ccc(C)cc3)cc2)cc(OC)c1O	18µM*	-7	?	-18	i	?
O=C(CN1CCN(c2ccc(Cl)cc2)CC1)Nc1ccc(F)cc1	2%	-20	-1%	?	21µM*	?
CCOC(=O)c1sc(NC(=O)CSc2nnnn2-c2ccc(C)c(C)c2)nc1C	5.8µM*	-2	1%	-9	i	i
Cc1ccc2cc(C#N)c(NCCNC(=O)C3CC3)nc2c1C	?	-3	?	20	3.7µM*	?
O=[N+]([O-])c1ccc(-c2nnc(-c3ccccc3)c(NCCCO)n2)cc1	3%	-3	0%	-3	?	i
CCOc1ccc(/C=C/[N+](=O)[O-])c2ccccc12	2.3µM*	-29	6.5µM*	-28	18µM*	?
Cc1[nH]c2ccccc2c1-c1csc(N)n1	-13%	4	-3%	18	i	i
O=C(Nc1ccc2c(c1)OCO2)C(=O)c1c[nH]c2ccccc12	16%	-3	2%	-24	i	6.5µM*
O=C(NC1CCCCC1)C(c1ccccc1)N(C(=O)c1cccs1)c1ccc2c(c1)OCO2 (centres undefined)	-6%	-5	1.3µM*	-26	?	i
CC(NC(=O)CN1C(=O)NC2(CCCCCCC2)C1=O)c1ccccc1 (centres undefined)	-3%	2	-1%	25	23µM*	i
O=C(/C(=C/O)N=Nc1cccc(C(F)(F)F)c1)c1ccccc1	?	2	16%	3	i	i
CC1CCN(S(=O)(=O)c2ccc(NC(=O)CN3CCCCCC3)cc2)CC1	?	-21	?	-2	i	i
COc1ccc(S(=O)(=O)NCCc2sc3nc(-c4ccc(C)cc4)nn3c2C)cc1F	·	7	·	·	·	·
CCOC(=O)C1C(=O)C=C(c2ccc(C)cc2)CC1c1ccc([N+](=O)[O-])cc1 (centres undefined)	-1%	1	-21%	1	7.3µM*	i
Brc1cccc(-c2nn(-c3ccccc3)c3c2cnc2cc4c(cc23)OCO4)c1	·	1	·	·	i	i
COc1cccc(CNC(=O)c2cccc(S(=O)(=O)N3CCN(Cc4ccccc4)CC3)c2)c1	6%	6	-3%	-16	15µM*	i
CCC(=O)Nc1sc2c(c1C#N)CCC2	-3%	-6	-3%	-6	i	i
Cc1ccc(N2CCN(S(=O)(=O)c3cccc4ccccc34)CC2)cc1Cl	·	-13	·	·	i	i
CC(=O)N1c2ccccc2CC1C(=O)N1CCN(c2ccccc2)CC1 (centres undefined)	·	9	·	·	i	i
COC(=O)C1N2C(=O)N(C)[C@H](C(=O)OC)[C@H]2SC1(C)C (some centres undefined)	·	·	·	·	i	i

Compound activity from PubChem.
